# According to PubChem BioAssay (Tox21):
# Results filed as inconclusive are left out. Entries that show only a call come without a potency. Active and inactive are the calls of the source. The call rests on the fitted dose curve; in most records, active means well fitted cell-killing curve with a large enough effect in the repeat runs; inconclusive means weak or mixed curves, or effect the other way; inactive means flat fitted curve, though single readings scatter.
# Test: cAMP Responsive Elements (CRE) small molecule agonists, cell-based qHTS assay: qHTS cell viability counter screen (AID 2060914); further: nearly all actives have a fitted effect of over 50% in size
# Details: CRE-bla HEK293T viability, CellTiter-Glo luminescence, 5 h; series mostly up to 92.4 µM
# How it was run: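 Cells are seeded and incubated 18 h, treated with compounds in DMSO for 3 h, read for the bla reporter, then given CellTiter-Glo; luminescence is measured after 30 min at room temperature.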
# Potency means the concentration at half of the fitted maximal effect.
SMILES,Potency,"activity change, negative = cytotoxicity"
OCCC(F)(F)C(F)(F)C(F)(F)C(F)(F)C(F)(F)C(F)(F)F,inactive,–
O=C1C(N(CO)C(=O)NCO)N(CO)C(=O)N1CO (stereo not drawn),inactive,–
CCOc1ccc(N)c([N+](=O)[O-])c1,inactive,–
O=C1CC2(CCCC2)CC(=O)N1,inactive,–
O=C(Cn1ccnc1[N+](=O)[O-])NCc1ccccc1,inactive,–
O=C(O)c1ccc(OCCCOc2ccc(C(=O)O)cc2)cc1,inactive,–
Nc1cc(C(=O)O)ccc1Cl,inactive,–
CCCCC/C=C\CCC=O,inactive,–
CN(C)CCN(Cc1cccs1)c1ccccn1,inactive,–
C[C@H](CN1CCCC1)C(=O)c1ccc(C(F)(F)F)cc1,inactive,–
CCCC[C@H]1CN(CC2CCOCC2)C(=O)OC12CCN(C1(C)CCN(C(=O)c3c(C)ncnc3C)CC1)CC2,inactive,–
NC1CCCCC1,inactive,–
CCN(CC)CCOc1ccc(/C(=C(\Cl)c2ccccc2)c2ccccc2)cc1,inactive,–
O=C(CCCCCCC(=O)Nc1ccccc1)NO,inactive,–
CC(C)(C)CC(C)(C)c1ccccc1O,61.4 µM (active),–
CCn1cc(C(=O)O)c(=O)c2cnc(N3CCCC3)nc21,–,-22.5% [at 8.39 µM] (inactive)
C#C[C@]1(OC(C)=O)CC[C@H]2[C@@H]3CCC4=C[C@@H](OC(C)=O)CC[C@@H]4[C@H]3CC[C@@]21C,inactive,–
CCC(=O)OC/C=C/c1ccccc1,inactive,–
C=CCNCC=C,inactive,–
NCCCC(O)(P(=O)(O)O)P(=O)(O)O,inactive,–
CC(C)(C)c1ccc(OCC2CO2)cc1 (stereo not drawn),inactive,–
CC1OCCC1=O (stereo not drawn),inactive,–
CC(C)(O)c1ccc(CNC(=O)c2cccnc2Oc2ccc3nonc3c2)cc1,inactive,–
